Most compounds without a hit are left out; they make up all but 19% or so of the library.
S-ASM inh: blocks human secretory acid sphingomyelinase. P17405. placental ASM, HMU-PC fluorogenic substrate, 60 min. Potency, µM (highest dose often 57.5 µM), for the others: at the highest dose activity change, negative = inhibition, usual class: inhibitors. actives 0.006% (n = 340,000). AID 504937; also: potency is read from the fitted curve at half-maximal effect
Target sequence (P17405 47-631 limits assumed): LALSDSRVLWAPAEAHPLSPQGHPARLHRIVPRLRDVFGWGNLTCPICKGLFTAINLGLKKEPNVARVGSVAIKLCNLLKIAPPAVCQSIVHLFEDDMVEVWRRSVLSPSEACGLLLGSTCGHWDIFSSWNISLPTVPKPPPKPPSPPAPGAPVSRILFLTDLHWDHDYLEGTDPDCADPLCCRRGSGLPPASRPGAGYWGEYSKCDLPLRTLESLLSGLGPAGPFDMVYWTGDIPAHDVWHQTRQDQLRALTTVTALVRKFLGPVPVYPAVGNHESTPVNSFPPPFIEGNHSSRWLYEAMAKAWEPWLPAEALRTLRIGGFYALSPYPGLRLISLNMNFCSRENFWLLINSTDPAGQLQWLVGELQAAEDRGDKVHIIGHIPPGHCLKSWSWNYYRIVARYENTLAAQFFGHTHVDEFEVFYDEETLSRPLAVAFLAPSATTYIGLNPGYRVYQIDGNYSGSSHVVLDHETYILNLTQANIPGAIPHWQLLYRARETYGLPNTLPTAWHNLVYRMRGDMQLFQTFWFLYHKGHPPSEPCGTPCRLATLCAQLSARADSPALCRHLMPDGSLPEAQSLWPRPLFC
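Steps: dispense placental human ASM, pin compound, wait 10 min at room temperature, add HMU-PC0 substrate at 9 uM final, incubate 60 min at 37 °C, add stop solution raising pH to 10, read fluorescence.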
HepG2 tox: HepG2 cytotoxicity, counter-screen for TGF-b inhibitors | actives 0.76% (n = 410,000) | HepG2 CAGA-GFP viability, ATP luminescence, 18 h | Potency, µM (top dose mostly 46.1 µM), without a hit: at the highest dose activity change, negative = cytotoxicity, most hits filed as cytotoxic; also: potency is read from the fitted curve at half-maximal effect
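HepG2 CAGA-GFP cells (1000/well, DMEM with 1% FBS) received compound, then TGF-beta at 500 pg/mL final, and were incubated 18 hours at 37 degrees C. Viability was read by CellTiter-Glo luminescence. Media-only wells were set as complete cell-killing and DMSO as no toxicity.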
DT40 TDP1 no CPT: qHTS for Inhibitors of human tyrosyl-DNA phosphodiesterase 1 (TDP1): qHTS in cells in absence of CPT | actives 15% (n = 420,000) | DT40 Tdp1-/- hTDP1 cells, no CPT, ATP luminescence, 48 h | Potency, µM (doses to about 46.2 µM), inactives show at the top dose activity change, negative = growth inhibition, hits mostly inhibitors | AID 686978, 2013; also: potency is read from the fitted curve at half-maximal effect; % is scaled to controls: 0 for no effect and ±100 for the full control effect; nearly all actives have a fitted effect of over 55% in size
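Compound effects on proliferation are scored in DT40 Tdp1-/-;hTDP1 cells in the absence of CPT. ATP levels (CellTiter-Glo luminescence) are recorded after a ≥48 hr, 37 °C incubation.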
TGFb SMAD3 inh: TGF-b pathway inhibition | HepG2 CAGA-GFP TGF-b/SMAD3 reporter, GFP fluorescence, 18 h; TGF-beta stimulated, 500 pg/mL final | actives 1.2% (n = 410,000) | AID 588855 | Potency, µM (highest dose often 46.1 µM), inactives show at the top dose activity, negative = inhibition, most hits filed as inhibitors; also: potency is read from the fitted curve at half-maximal effect; % is scaled to controls: 0 for no effect and ±100 for the full control effect; nearly all actives have a fitted effect of over 65% in size
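TGF-beta reporter screen: HEPG2 CAGA-GFP, 1% FBS, 500 pg/mL TGF-beta final, 18 h; per-cell GFP summed per well; curves fitted and categorized by class.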
DT40 TDP1 CPT: DT40-hTDP1 cell growth loss with CPT; chicken DT40 Tdp1-/-;hTDP1 cells + 20 nM CPT, ATP luminescence, 48 h; Potency, µM (doses to about 46.2 µM), inactives show top-dose activity change, negative = growth inhibition, usual class: inhibitors; actives 12% (n = 420,000); also: potency is read from the fitted curve at half-maximal effect; % is scaled to controls: 0 for no effect and ±100 for the full control effect; nearly all actives have a fitted effect of over 55% in size
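Chicken DT40 Tdp1-/- cells stably complemented with human TDP1 were seeded at 400 cells/well in medium containing 20 nM camptothecin, exposed to pin-transferred compounds, and grown at 37 °C for at least 48 hr. Viability was read as ATP luminescence.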
IL1B secr inh: blocks inflammasome-driven IL-1 beta release. THP-1 LPS/ATP IL-1B secretion, AlphaLISA, 16 h; hits give low values. activity change, % at 57.5 µM. actives 4.7% (n = 360,000). AID 743279; in the data active = activity change below about -50%; inconclusive = mostly about -30% to -49%; also: % is scaled to controls: 0 for no effect and ±100 for the full control effect
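THP-1 cells pretreated 1 hr with compounds (up to 57.5 uM final), then stimulated with LPS (250 ng/mL final) plus ATP (1.25 mM final); secreted IL-1B measured by AlphaLISA after 16 hr, decreased signal indicating inhibition.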
The depositor's hits bear a star; ? = inconclusive; . = no result shown. Unless noted, calls follow the shape of the dose curve; as a rule, active = well fitted curve in the direction sought with a large enough effect; inconclusive = small, poorly fitted or top-dose-only effect, or another doubt; inactive = no such curve, though single readings can be large; an effect the other way counts as inactive or inconclusive.

SMILES	S-ASM inh	HepG2 tox	DT40 TDP1 no CPT	TGFb SMAD3 inh	DT40 TDP1 CPT	IL1B secr inh
CC(C)C(=O)Nc1cccc(-c2nc3ccccc3o2)c1	-2%	-32%	?	?	-17%	0
C=CCN(C(=O)Nc1ccc(Cl)cc1)C1CC(=O)N(c2ccc(OC)cc2)C1=O (configuration not stated)	-3%	-14%	-14%	24%	23µM*	12
FC(F)(F)c1cc(-c2ccccc2)nc(-n2cc(Cl)cn2)n1	-3%	12%	?	4%	?	?
CCC(=O)N1CCC1(C)C(=O)Nc1ccc(F)cc1 (configuration not stated)	.	-1%	0%	8%	-17%	-4
CC(C)CCOc1ccc(C(=O)N2CCN(c3ncccn3)CC2)cc1	-6%	-31%	18%	-30%	-3%	-24
COc1cc(-c2cc(=O)c3c(O)cc(O)cc3o2)ccc1O	-4%	-35%	?	?	21µM*	-64*
Cc1ccc(C)c(NC(=O)c2sc(Cl)nc2C)c1	4%	19%	10%	2%	-2%	-58*
O=C1c2ccccc2[C@@H]2C[C@H]3O[C@H]3CCN12	-1%	28%	-1%	13%	5%	42
COC(=O)c1cc2n(n1)CCN(Cc1ccc(OC)cc1)C2=O	7%	-30%	-32%	?	-13%	30
CCCn1c(CC)nc([N+](=O)[O-])c1Sc1ncn[nH]1	.	-29%	?	?	?	0
Cc1nn(C)cc1/C=C/C(=O)c1ccccc1	8%	-35%	-23%	26%	-26%	?
CCN1C(=O)C(O)(CC(=O)c2ccc3c(c2)OCCO3)c2ccccc21 (configuration not stated)	-1%	3%	-20%	-5%	-8%	-4
Cc1csc(SCC(=O)N2CCOc3ccc(C(O)C4CCCCC4)cc3C2)n1 (configuration not stated)	.	.	21µM*	.	?	.
Cc1oc2c(c(C)cc3oc(=O)c(CC(=O)NCc4ccccc4)c(C)c32)c1C	.	5%	3%	6%	13%	.
CCCCN(CC)C(=O)c1nn(C)c2c1CSc1ccccc1-2	.	-22%	23µM*	-14%	?	.
O=S(=O)(N/N=C\c1c(F)cccc1Cl)c1ccc(Cl)cc1	-4%	0%	?	16%	13µM*	6
COc1cccc(CC(=O)OCC(=O)NC2(C#N)CCCCC2)c1	0%	-4%	6%	-2%	12%	16
Cc1nc2ccc(NS(=O)(=O)c3c(F)cccc3F)cc2s1	1%	10%	16µM*	-6%	16µM*	6
Cc1cccc2nnc(-c3ccccc3)n12	0%	12%	11%	15%	7%	7
COC(=O)CC1Oc2ccccc2N(Cc2ccc(C)cc2)C1=O (configuration not stated)	-5%	0%	26µM*	15%	16µM*	30
Fc1ccc(CNCc2ccco2)cc1	1%	1%	18%	-21%	-23%	-2
COC(=O)c1ccc(Cl)c(NS(=O)(=O)c2ccc3c(c2)OCCO3)c1	0%	-5%	4.1µM*	-8%	5.2µM*	3
CCCCc1c(-c2ccccc2)ncn1CCc1ccccc1OC	.	.	16µM*	.	?	?
CNC[C@H](Cc1ccccc1)NC[C@@H](Cc1cccc2ccccc12)NCCc1ccc(C)cc1	-14%	18µM*	15µM*	?	18µM*	-106*
CCCn1nnnc1NCc1c(F)cccc1Cl	5%	3%	?	-5%	?	2
SMILES	S-ASM inh	HepG2 tox	DT40 TDP1 no CPT	TGFb SMAD3 inh	DT40 TDP1 CPT	IL1B secr inh
COc1ccc(CN(C(=O)CSc2nnc(-c3ccc(F)cc3)o2)c2ccc(F)cc2)cc1	-3%	-13%	21µM*	-20%	23µM*	-18
CCn1cc(C2=NOC(C(=O)Nc3c(C)nn(Cc4ccc(F)cc4)c3C)C2)c(C)n1 (configuration not stated)	10%	-21%	?	-18%	?	0
COc1ccc(OC)c(NC(=O)Cn2c(=O)oc3cc(S(=O)(=O)NCc4ccccc4)ccc32)c1	.	0%	15µM*	-12%	?	.
C[C@@]12C(=O)Nc3ccc(Br)cc3C(=O)N1[C@H]1c3cc(Br)ccc3OC[C@@H]1[C@@H]2c1ccccc1	-19%	-25%	15µM*	-7%	18µM*	-20
N/C(=N\OC(=O)c1ccc(Cl)c(Cl)c1)c1ccccn1	0%	-32%	-11%	-3%	-24%	15
O=C(NC1CCCC1)C(c1ccccn1)N(C(=O)c1csnn1)C1CC1 (configuration not stated)	2%	-9%	-28%	-8%	-21%	-2
COc1ccc(Cl)cc1Cn1c(C)c(C(=O)NCc2ccc(C#N)cc2)sc1=O	.	3%	18µM*	-11%	23µM*	-21
O=C(NCCN1C(=O)S/C(=C\c2ccccc2F)C1=O)C1=COCCO1	0%	0%	2.9µM*	-1%	?	2
CN(Cc1ccccc1)C(=O)c1ccc(NC(=O)Cc2ccc(NC(=O)C3CCCN(C(=O)C4CCCCC4)C3)cc2)cc1 (configuration not stated)	-9%	-4%	?	?	?	45
Nc1nonc1-n1nnc(C(=O)N/N=C/c2cccc(Cl)c2Cl)c1CN1CCCC1	-2%	-3%	15µM*	1%	8.2µM*	26
